Screening data (PubChem BioAssay)
ABHD5 PLIN5 PPI – blocks binding of human ABHD5 to perilipin-5 | hit rate 0.78% among 360,000 | AID 602281 | Q00G26+Q8WTS1 | inhibition, % at 4 µM | Split G. princeps luciferase complementation, luminescence, 4 h;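 active = inhibition above the mean inhibition across every tested compound plus 3 SD, cut at about 22% in these data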;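 note: 0% = DMSO only wells and the 100% control is not disclosed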
MITF TRPM1 inh – reduces MITF-dependent TRPM1 promoter luciferase signal | SK-MEL-5 TRPM1 promoter luciferase, 24 h | inhibition, % at 12.5 µM | hit rate 0.83% among 330,000 | AID 488899;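 active = mean inhibition across replicates of 60% or more, whatever share of single replicates reaches that level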
Shn3 3UTR inh – Schnurri-3 reporter inhibition in Clone20 osteoblasts; hit rate 0.52% among 360,000; inhibition, % at 12.5 µM; Clone20 osteoblast Shn3 3'UTR firefly luciferase, 24 h;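 active = mean inhibition of at least 75% with every replicate also reaching 75%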;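 note: 0% = median of neutral control wells and 100% = pilot-screen positive control compound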
EWS-Fli inh – inhibitors of EWS/Fli oncoprotein transcriptional activity | A673 NR0B1-luciferase reporter, viability-normalised | inhibition, % at 12.6 µM | hit rate 0.67% among 350,000;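 active = mean inhibition of at least 50% after viability correction, with every replicate also passing that limit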;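 note: firefly luciferase signal divided by Alamar Blue viability fluorescence both relative to DMSO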
Peg3 prom inh – reduces Peg3 promoter-driven luciferase expression in HeLa; HeLa PEG-Prom luciferase reporter, luminescence, overnight; inhibition, % at 20 µM; hit rate 1.7% among 360,000;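 active = inhibition of at least 50% at 20 µM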
PAX8 reporter – PAX8 transcriptional activity inhibition; RMG-I TPO-luciferase reporter, SteadyGlo, 24 h; inhibition, % at 12.6 µM; hit rate 1.2% among 360,000; AID 652154;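 active = mean replicate inhibition at least 60% with every replicate also reaching 60%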;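 note: luciferase light reporting Pax8 driven TPO promoter activity; plate controls were median of neutral control wells for no effect and mitoxantrone controls for full effect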
An asterisk follows results filed as active; ? = inconclusive; / = no result shown. Hits are enriched below; roughly 3% of the tested compounds scored in any of these assays.

SMILES | ABHD5 PLIN5 PPI | MITF TRPM1 inh | Shn3 3UTR inh | EWS-Fli inh | Peg3 prom inh | PAX8 reporter
O/N=C1\CCC\C1=C/c1ccco1 | -1.6 | -11.5 | -14.8 | / | -16.6 | /
C[C@H](O)C#Cc1ccc2c(c1)O[C@@H](CN(C)Cc1ccc(-c3ccccc3)cc1)[C@@H](C)CN([C@@H](C)CO)S2(=O)=O | / | / | / | -13.8 | / | 89.4*
COC(=O)c1ccc2nc(-c3ccco3)c(Cc3cccc(Cl)c3)n2c1 | 21.8 | / | / | 18.4 | / | -10.2
CC(C)C(=O)NC(c1cccs1)c1cc([N+](=O)[O-])c2cccnc2c1O (stereo not drawn) | 5.9 | 4.3 | 7.8 | / | 56.0* | /
CCOC(=O)c1c(-c2ccccc2)nnn1-c1nc(OCC)nc(N2CCCCC2)n1 | 3.4 | 16.9 | 47.0 | / | 52.7* | 28.2
COc1cc(/C=N\NC(=O)CNC(=O)C2COc3ccccc3O2)ccc1O (stereo not drawn) | 8.1 | 1.1 | -45.3 | / | 10.9 | -3.9
O=C(C[n+]1cc(-c2ccc(F)cc2)n2c1CCC2)Nc1nc(-c2ccccc2)cs1 | 16.0 | 5.7 | 22.4 | / | -37.9 | 15.8
O=C(C[C@@H]1C[C@H]2c3cc(NC(=O)NC4CCCC4)ccc3O[C@H]2[C@@H](CO)O1)NCc1ccccc1F | / | / | / | 6.4 | / | -22.2
CC(=O)O[C@H]1CC[C@@]2(C)C(=CC[C@H]3[C@@H]4CC[C@H](C(C)=O)[C@@]4(C)CC[C@@H]32)C1 | 1.6 | -9.0 | 86.5* | -5.1 | 17.6 | -0.8
COc1ccc(-c2nn(-c3ccccc3)cc2/C=N/N2C(=O)CSC2=S)cc1 | -21.8 | 104.3* | -13.5 | / | 56.6* | /
COc1ccc(Nc2nc(-c3cccs3)nc3ccccc23)cc1S(=O)(=O)N1CCOCC1 | 9.9 | 5.6 | 42.7 | 3.0 | 55.4* | 52.6
CC=Cc1ccc2n(c1=O)C[C@H]1[C@H](CO)[C@@H](C(=O)NCC3CC3)N(CC3CCOCC3)[C@@H]21 (mixture of isomers) | / | / | / | -2.5 | / | -4.0
C[C@@H]1CN([C@@H](C)CO)C(=O)c2c(c3ccccc3n2C)-c2ccccc2CO[C@@H]1CN(C)Cc1ccc(-c2ccccc2)cc1 | / | / | / | 6.7 | / | 63.4*
CC(Oc1cccc(Cl)c1)C(=O)Nc1nc(-c2ccccn2)cs1 (stereo not drawn) | -6.1 | 64.3* | 45.2 | 35.2 | 29.4 | 70.5*
CSc1nc(C2CC2)cc(-c2cccs2)c1C#N | 3.8 | 21.7 | 4.2 | / | 56.9* | /
CCOc1ccc(C(=O)Nc2cc(C)on2)cc1 | 0.3 | -25.3 | -19.6 | / | -90.5 | /
CC(=O)Nc1ccc(C(=O)Nc2cccc(S(=O)(=O)N(C)c3ccccc3)c2)cc1 | 3.0 | 7.2 | 12.1 | -1.3 | 40.6 | 8.3
COc1ccc(/C=C/C(=O)c2cc(F)ccc2OC(=O)c2ccccc2C)cc1OC | 19.4 | 48.6 | 9.3 | ? | 19.3 | 91.2*
Cc1ccc(NC(=S)N/N=C/c2ccc(Cl)c([N+](=O)[O-])c2)cc1 | -7.1 | -8.7 | 0.9 | / | 86.2* | /
COc1ccccc1NCC(=O)N/N=C/c1cccnc1 | -4.8 | -1.1 | 1.9 | / | 4.1 | /
O=C(Nc1ccccc1)N1CCCCN2[C@@H](CO)[C@@H](c3ccc(-c4ccccc4)cc3)[C@@H]2C1 | / | / | / | 64.9* | / | -4.8
CC=Cc1ccc2n(c1=O)C[C@H]1[C@H](CO)[C@@H](C(=O)NCc3ccc(F)cc3)[C@@H]2N1CC (mixture of isomers) | / | / | / | -8.5 | / | -11.5
COc1ccc(-[n+]2c(C)cc(/C=C3\Sc4ccccc4N3C)cc2C)cc1 | 17.1 | 101.2* | 87.9* | 36.6 | 114.7* | 79.8*
Cc1cc(C)c2c(=O)n3c(nc2c1)C(Cc1ccc(O)cc1)NC(=O)c1cc2ccccc2cc1-3 (stereo not drawn) | -5.9 | / | 54.3 | 27.0 | 67.4* | 71.8*
Cn1cnc(CCNC(=O)C[C@@H]2CC[C@H]3[C@@H](COC[C@@H](O)CN3C(=O)C3CCCC3)O2)c1 | / | / | / | -11.2 | / | -4.9
CCC(=O)Nc1cc(C(=O)O)ccc1S(=O)(=O)c1ccc(C)cc1 | -0.1 | 4.5 | -2.3 | -3.6 | 9.2 | 64.4*
C[C@H](CO)N1C[C@H](C)[C@H](CN(C)S(=O)(=O)c2ccc(Cl)cc2)Oc2c(NC(=O)NC3CCCCC3)cccc2C1=O | / | / | / | 19.8 | / | 92.2*
Cc1cc(C=C2C(=O)c3ccccc3C2=O)c(C)n1-c1ccc(C(=O)O)cc1 | -8.0 | 1.1 | -5.5 | 4.4 | 10.8 | -6.9
